In PubChem BioAssay AID488969 (Vanderbilt High Throughput Screening Facility, 2010):
Over roughly 110,000 compounds, “z-score” has its median near -0.1; the highest 2% begin near 2. The sample holds the highest values, similar compounds and a random draw of the others, so the mix is not that of the screen. Calls of active or inactive are those of the source.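 Rule for the calls: active = z-score in the third read window above 3 or below -3; inactive = the rest.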

target: Metabotropic glutamate receptor 8 (Rattus norvegicus) (UniProt P70579); assay: mGluR8 Gi/Go-coupled signaling modulation – cell-based, rat, thallium flux, HTS, primary screen (AID 488969); settings: HEK293 rat mGluR8, GIRK (G protein-gated inwardly rectifying potassium channel) thallium flux, FluoZin2; at 10 µM; stronger effect = higher value; submaximal glutamate (EC20) added with thallium
Sequence (P70579 whole entry, looked up): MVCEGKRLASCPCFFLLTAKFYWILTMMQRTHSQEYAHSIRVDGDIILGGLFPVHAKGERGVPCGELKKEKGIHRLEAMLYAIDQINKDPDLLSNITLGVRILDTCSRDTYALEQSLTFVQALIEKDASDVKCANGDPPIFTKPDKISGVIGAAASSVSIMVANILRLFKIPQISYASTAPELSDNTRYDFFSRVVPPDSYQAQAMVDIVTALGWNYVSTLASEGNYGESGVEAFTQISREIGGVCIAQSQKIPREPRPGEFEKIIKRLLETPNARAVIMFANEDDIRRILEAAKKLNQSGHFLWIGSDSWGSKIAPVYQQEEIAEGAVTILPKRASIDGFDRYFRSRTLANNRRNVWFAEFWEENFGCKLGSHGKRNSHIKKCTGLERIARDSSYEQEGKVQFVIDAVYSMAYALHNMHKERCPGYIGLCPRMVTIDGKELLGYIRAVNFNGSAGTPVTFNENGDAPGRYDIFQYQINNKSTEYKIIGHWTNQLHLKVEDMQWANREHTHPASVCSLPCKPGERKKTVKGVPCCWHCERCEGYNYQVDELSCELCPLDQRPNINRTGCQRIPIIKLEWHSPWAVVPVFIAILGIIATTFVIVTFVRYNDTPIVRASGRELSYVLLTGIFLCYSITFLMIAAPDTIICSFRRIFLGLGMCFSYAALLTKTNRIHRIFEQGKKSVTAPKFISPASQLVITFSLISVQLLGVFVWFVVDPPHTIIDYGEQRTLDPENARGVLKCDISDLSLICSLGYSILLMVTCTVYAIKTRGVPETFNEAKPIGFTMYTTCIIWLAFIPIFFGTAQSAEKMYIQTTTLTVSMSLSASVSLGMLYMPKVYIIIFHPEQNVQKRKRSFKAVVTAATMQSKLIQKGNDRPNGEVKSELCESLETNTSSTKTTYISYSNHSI

| Compound | z-score |
| --- | --- |
| CN(C)CCNc1nc2c(c(=O)[nH]c(=O)n2C)n1CCCc1ccccc1 | 3.35 (active) |
| CCc1cc(C(=O)NCCN(C)C)cs1 | 0.168 |
| CN1/C(=C\C(=S)NC(=O)c2cccc(Br)c2)C(C)(C)c2ccccc21 | -0.0589 |
| Oc1ccc(CN2CCc3ccccc3C2)c2cccnc12 | 0.165 |
| Cc1cccc(-c2n[nH]c(=S)n2/N=C/c2ccc(C)s2)c1 | 0.7 |
| C=CCc1ccc(OCC(O)COCC)c(OC)c1 (stereo not given) | -0.12 |
| CNC(=O)CSc1nnnn1CCCOC | 0.0742 |
| O=C(O)CCCCNS(=O)(=O)c1ccc(Cl)c(C(F)(F)F)c1 | -0.602 |
| Cn1ncc2c(=O)n(CC(=O)NC34CC5CC(CC(C5)C3)C4)cnc21 | -0.265 |
| CCCCOc1nc(N)nc(-c2ccccc2)n1 | -0.634 |
| O=c1c2cccnc2[nH]c(=S)n1CCCN1CCN(c2ccc(F)cc2)CC1 | 0.723 |
| O=C(CCN1C(=O)c2ccccc2S1(=O)=O)N1CCN(c2ccccc2)CC1 | -0.363 |
| O=C(c1ccc(F)cc1)N1CCN(c2ncccn2)CC1 | -0.204 |
| CC(=O)NC(Cc1ccccc1C)C(=O)NC1CCN(c2ncccc2[N+](=O)[O-])CC1 (stereo not given) | -0.207 |
| O=C(Nc1ccc(N2CCOCC2)cc1)C1CCCN(S(=O)(=O)c2cccc(C(F)(F)F)c2)C1 (stereo not given) | 2.63 |
| Cc1ccccc1N=C1NC(=O)CS1 | 0.516 |
| Cc1[nH]n(-c2ccccc2)c(=O)c1C=Nc1cnc2ccccc2c1 | 0.416 |
| Cc1c(CCOC(=O)CC23CC4CC(CC(C4)C2)C3)sc[n+]1CC(=O)c1ccc(Br)cc1 | 0.0917 |
| CCCn1c(=N)n(CC(O)c2ccco2)c2ccccc21 (stereo not given) | 0.907 |
| Cc1cc(C)c2nc(NC(=O)c3ccc(OCC4CCCO4)cc3)sc2c1 (stereo not given) | -0.201 |
| c1cn(C23CC4CC(CC(C4)C2)C3)cn1 | 4.17 (active) |
| Cc1onc(-c2c(F)cccc2Cl)c1C(=O)N1C=CC(C(F)(F)F)=NCC1 | -0.013 |
| COc1ccc(/C=C2\C(=O)NC(=S)N2C(=O)c2ccc(F)cc2)cc1 | 3.14 (active) |
| CC(=O)c1cnc(Nc2ccccc2)s1 | 0.548 |

| Compound | z-score |
| --- | --- |
| O=C(Nc1ccc(F)cc1)N1CCN(c2ccc3nnc(-c4ccc(F)cc4)n3n2)CC1 | -1.17 |
| Cc1ccc(S(=O)(=O)Nc2ccccc2-c2ccccc2NS(=O)(=O)c2ccc(C)cc2)cc1 | -0.159 |
| COCC(=O)Nc1nc2ccc(C)cc2s1 | 0.0888 |
| CCOc1cc(/C=N/NC(=O)CNc2ccc(C)cc2)ccc1OC(=O)c1ccccc1 | 0.0308 |
| O=C(CSCCO)Nc1cccc(C(F)(F)F)c1 | 0.657 |
| CC(CN1CCOCC1)OC(=O)C(C)(c1ccccc1)c1ccccc1 (stereo not given) | 0.383 |
| Nc1nc(-c2cccnc2)nn1C(=O)COc1ccccc1 | -0.135 |
| CC(=O)Nc1cc(C(F)(F)F)ccc1Oc1cccc(Br)c1 | -0.653 |
| O=C(Nc1ccc(N2CCN(C(=O)c3ccco3)CC2)c(Cl)c1)c1c(F)c(F)c(F)c(F)c1F | -0.334 |
| O=C1c2cccc3c(N4CCCCC4)ccc(c23)C(=O)N1CCO | -0.897 |
| CCOc1ccc(S(=O)(=O)Nc2ccccc2C(=O)N/N=C/c2c(OC)ccc3ccccc23)cc1 | -0.58 |
| COC(=O)c1ccc(/C=N/N2CCN(Cc3ccc(C)cc3C)CC2)cc1 | 2.42 |
| C=CCn1c(-c2csc3c2CCC(C)C3)n[nH]c1=S (stereo not given) | 0.494 |
| CN=c1scc(-c2cccs2)n1/N=C/c1ccc(O)c(O)c1O | 3.01 (active) |
| Cc1cccc(C)c1N1CCc2cn[nH]c21 | -0.273 |
| Cc1cccc(N=Cc2cc3c(cc2[N+](=O)[O-])OCO3)c1 | -0.0653 |
| CCC(=O)Nc1nnc(SCc2ccc(F)cc2)s1 | -0.00764 |
| FC(F)(F)c1cnc(NNC(=S)Nc2ccc(Cl)cc2)c(Cl)c1 | 6.35 (active) |
| CC(/C=N/n1c(COc2ccccc2)n[nH]c1=S)=C\c1ccccc1 | 1.93 |
| O=S(=O)(c1cccc(C(F)(F)F)c1)N1CCC(c2cc(-c3cccc4ccccc34)n[nH]2)CC1 | 1.58 |
| Cc1ccc(NC(=O)NC2CCN(S(=O)(=O)c3ccc(F)cc3)CC2)cc1 | 0.564 |
| O=C(CNC(=O)c1cccc(F)c1)N/N=C/c1cccc([N+](=O)[O-])c1 | -0.00152 |
| O=c1oc2c(CN3CCOCC3)c(O)ccc2c2c1CCC2 | 0.00993 |
| COc1ccc(C2CC(c3ccc(Cl)c(Cl)c3)Nc3nc(N)nn32)cc1 (stereo not given) | 3.08 (active) |

| Compound | z-score |
| --- | --- |
| CCOCCCNc1nc2ccccc2[nH]1 | -0.0367 |
| c1ccc(-c2nnc3ccc(N4CCCC4)nn23)cc1 | -4.38 (active) |
| O=C1N/C(=C\c2ccc(N3CCOCC3)c(F)c2)C(=O)N1Cc1ccccc1 | -0.434 |
| Cc1ccc2c(c1)c1c(n2CC(O)Cn2c(C)nc3ccccc32)CCCC1 (stereo not given) | -0.427 |
| Cc1cc(N2CCCCCC2)nc2ccccc12 | -0.134 |
| COc1ccc(NC(=O)CSc2nnc(Cc3cccn3C)n2-c2ccc(F)cc2)cc1OC | -0.626 |
| Cc1ccc(NC(=S)c2nc3ccccc3[nH]2)c(C)c1 | 6.64 (active) |
| Cc1ccc2oc(-c3cccc(NC(=S)NC(=O)/C=C/c4ccco4)c3)nc2c1 | -0.494 |
| Cc1cc(C)c2c(c1)/C(=N/NC(=S)Nc1ccc(F)cc1)CCC2 | 2.6 |
| O=C(CCn1nc(-c2ccccc2)ccc1=O)N1CCOCC1 | 0.676 |
| CCOc1ccc(-c2noc(COC)n2)cc1OC | -0.328 |
| CCSc1nnc(NC(=O)CSc2nnc(-c3c[nH]c4ccccc34)n2CC)s1 | -1.46 |
| O=C(COC(=O)c1ccc2c(c1)C(=O)N(c1cccc3ncccc13)C2=O)c1ccc(Cl)cc1 | -0.619 |
| COc1ccc(/C=N/NC(=S)Nc2ccccc2)cc1COc1ccc(F)cc1F | -0.047 |
| CC(=O)N1CCN(S(=O)(=O)c2cccc(C(=O)NC3CCCc4ccccc43)c2)CC1 (stereo not given) | 0.0317 |
| Nc1nonc1C(=O)NCCNCc1ccccc1OCc1ccccc1F | 1.61 |
| Fc1ccc2nc(-c3ccccc3)nc(SCc3nnc(-c4ccccc4)o3)c2c1 | 14.3 (active) |
| CC(C)=C1C2CCC1C1C(=O)N(NC(=O)COc3ccc(Cl)c(C)c3)C(=O)C21 (stereo not given) | -0.481 |
| CCC(=O)N1CCc2cc(S(=O)(=O)NCCCOC)ccc21 | -0.216 |
| Cc1nn(C)c(C)c1/C=C1/SC(=S)NC1=O | 0.492 |
| CCOc1ccc(OCC(=O)Nc2ccc(OC)cc2)cc1 | -0.476 |
| CCCn1c(=S)[nH]c2cc(C(=O)N3CCc4ccccc43)ccc2c1=O | 1.07 |
